In article PMC4336329 (PLoS ONE, 2015):
Among all 310,000 compounds or so, about 14,000 (4.5%) showed an effect of 50% or more. The effect is printed as a negative number. Only a selection was taken, and strong results are over-represented in it overall.

What follows are compounds tested against human ether-à-go-go-related gene (hERG) potassium channel (human, UniProt Q12809) (assay: primary screen, population patch clamp on CHO cells stably expressing hERG; higher = less effect of the substance).
Chain of human ether-à-go-go-related gene (hERG) potassium channel (Q12809 whole entry, looked up): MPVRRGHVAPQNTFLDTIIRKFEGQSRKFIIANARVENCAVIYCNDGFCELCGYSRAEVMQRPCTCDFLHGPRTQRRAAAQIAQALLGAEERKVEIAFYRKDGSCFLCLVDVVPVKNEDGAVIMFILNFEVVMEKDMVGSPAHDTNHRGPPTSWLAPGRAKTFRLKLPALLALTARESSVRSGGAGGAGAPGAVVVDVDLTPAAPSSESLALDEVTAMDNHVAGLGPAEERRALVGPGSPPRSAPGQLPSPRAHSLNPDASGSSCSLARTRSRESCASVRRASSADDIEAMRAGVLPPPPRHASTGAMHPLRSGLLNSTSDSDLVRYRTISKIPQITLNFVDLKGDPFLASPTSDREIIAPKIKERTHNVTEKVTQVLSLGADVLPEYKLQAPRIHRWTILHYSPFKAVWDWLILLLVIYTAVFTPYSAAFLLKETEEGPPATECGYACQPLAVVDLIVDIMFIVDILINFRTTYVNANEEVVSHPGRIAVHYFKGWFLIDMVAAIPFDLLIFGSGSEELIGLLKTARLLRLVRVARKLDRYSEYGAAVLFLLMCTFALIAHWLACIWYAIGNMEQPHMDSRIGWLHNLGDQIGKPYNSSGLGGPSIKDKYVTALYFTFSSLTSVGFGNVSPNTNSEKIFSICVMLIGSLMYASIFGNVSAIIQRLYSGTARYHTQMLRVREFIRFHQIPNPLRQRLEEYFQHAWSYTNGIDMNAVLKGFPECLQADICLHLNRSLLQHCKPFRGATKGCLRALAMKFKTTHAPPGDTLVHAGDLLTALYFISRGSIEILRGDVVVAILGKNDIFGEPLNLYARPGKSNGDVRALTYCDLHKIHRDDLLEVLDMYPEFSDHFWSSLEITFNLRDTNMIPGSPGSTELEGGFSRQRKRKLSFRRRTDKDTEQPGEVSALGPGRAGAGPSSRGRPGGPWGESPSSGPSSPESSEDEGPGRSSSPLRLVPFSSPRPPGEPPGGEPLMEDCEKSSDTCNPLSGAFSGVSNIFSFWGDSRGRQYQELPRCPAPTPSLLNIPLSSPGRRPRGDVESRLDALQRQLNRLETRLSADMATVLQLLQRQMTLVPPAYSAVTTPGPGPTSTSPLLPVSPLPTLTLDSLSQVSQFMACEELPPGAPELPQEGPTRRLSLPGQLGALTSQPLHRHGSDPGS
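Also: peak tail current of the secondary pulse compared with the same well before compound.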

SMILES	hERG current change (%, negative = inhibition) at 10uM
O=C(NCCN1CCOCC1)c1cc([N+](=O)[O-])ccc1Cl	6.5%
COCCCNCCCOc1ccc(C)cc1Br.O=C(O)C(=O)O	-30.7%
CCN(CC)CCCNC(=O)C1CCC(=O)N(c2ccc(OC)cc2)C1c1ccc(F)cc1 (stereo not drawn)	1.14%
C[C@H](NC(=O)N1CCn2c1nc1ccccc12)C(=O)NCc1ccco1	-10.6%
CC1CCCCN1C(=O)c1ccc(S(=O)(=O)N2CCCCC2C)cc1 (stereo not drawn)	-9.35%
COc1ccc(C(c2nnnn2Cc2ccc(F)cc2)N2CCN(c3ccc(OC)cc3)CC2)cc1 (stereo not drawn)	-7.57%
CCOC(=O)C1(CCc2ccccc2)CCN(Cc2cccc3c2OCO3)CC1	-75%
CCOC(=O)N1CCN(c2c(N3CCc4ccccc4C3)c(=O)c2=O)CC1	-34.8%
CCN(CC)c1ncnc2c1ncn2Cc1c(Cl)cccc1Cl	2.93%
COc1ccc(-n2cnc3cc(NS(=O)(=O)c4ccccc4)ccc32)cc1	7.83%
COc1ccc(S(=O)(=O)N2CCC3(CC2)OCCN3S(=O)(=O)c2ccc(OC)cc2)cc1	-24.1%
CC(C)CCn1c(NCCN(C)C)nc2c1c(=O)[nH]c(=O)n2C	-23.2%
NS(=O)(=O)c1ccc(N2CCN(CCOc3ccc(Cl)cc3)CC2)nc1	-69.8%
Cc1ccc(Sc2ccc(S(=O)(=O)Nc3ccc(CC(=O)O)cc3)cc2)cc1C	3.13%
CCc1cc(C(c2ccccn2)N2CCN(C)CC2)c(NC(=O)c2ccccc2)s1 (stereo not drawn)	-59.1%
O=S(=O)(NCC(c1cccnc1)N1CCN(c2ccc(F)cc2)CC1)c1ccccc1 (stereo not drawn)	-53.2%
CC(=O)c1ccc2c(c1)C1C=CCC1C(c1ccncc1)N2 (stereo not drawn)	-21%
CCOC(=O)c1c(C)n(Cc2ccco2)c2c1cc(O)c1ccccc12	6.11%
O=C1CCc2cc(S(=O)(=O)NC3CCCCC3)cc3c2N1CC3	1.44%
CCc1ccc(CNC(=O)C2Cc3cc(S(=O)(=O)N4CCCC4)ccc3N2C(C)=O)cc1 (stereo not drawn)	-25.9%
COc1cccc(NC(=O)c2ccccc2N2C(=O)C3C4C=CC(C4)C3C2=O)c1 (stereo not drawn)	-1.23%

SMILES	hERG current change (%, negative = inhibition) at 10uM
CCN(Cc1ccccc1)CC(O)COC(c1ccc(OC)cc1)c1ccc(OC)cc1 (stereo not drawn)	-75.1%
CCOC(=O)c1sc(NC(=S)NC(=O)C23CC4CC(CC(C4)C2)C3)cc1C	20.2%
COC(=O)C1=C(C)N=C2SCCC(=O)N2C1c1cccs1 (stereo not drawn)	10.4%
COc1ccc(NC(=S)N2CCN(Cc3cccc(F)c3)CC2)c(OC)c1	-6.36%
N#Cc1cncc(-c2ccc3c(c2)OCCOCCOCCOCCOCCO3)n1	-86.9%
CC(=O)N1CCN(c2ccnc3cc(Cl)ccc23)CC1	-50.4%
NC(=O)COc1ccc(C(=O)NCC2(N3CCOCC3)CCCCC2)cc1	6.98%
CC(C)CC(=O)NCC(C)NC(=O)CC(C)C (stereo not drawn)	3.51%
COc1cc([N+](=O)[O-])c(C(=O)N2CCOCC2)c([N+](=O)[O-])c1	7.66%
COC(=O)c1ccc(Oc2c(C)oc3cc(OCc4cnn(-c5ccccc5)c4)ccc3c2=O)cc1	1.08%
CCN(CCn1cccn1)C(=O)CCc1nnc(CCCc2ccccc2)o1	-37%
CCOc1ccc(NC(=O)c2ccccc2NC(=O)c2cccnc2)cc1	7.52%
COc1ccc(-n2c(=S)[nH]c3ccccc32)cc1	1.28%
CCCc1ccc(OCc2ccc(C(=O)O)o2)c(OC)c1	8.51%
CC(CNC(=O)CCS(=O)(=O)c1ccc2c(c1)NC(=O)CO2)c1ccccc1 (stereo not drawn)	-6.68%
CCC(NC(=S)NC1CCCCC1)c1ccc(C(C)C)cc1 (stereo not drawn)	13.7%
Br.CCS(=O)CCSC(=N)N (stereo not drawn)	19.2%
O=C(CN1CCN(c2ccccc2F)CC1)c1ccc(O)cc1O	14.2%
CCNc1nc(NCC)nc(NS(=O)(=O)c2ccc(N)cc2)n1	22.7%
O=C(Cc1ncn[nH]1)NCCc1ccccc1	-3.77%
CCOC(=O)CC1C(=O)NCCN1C(=O)c1ccc(Cl)cc1 (stereo not drawn)	12.9%

SMILES	hERG current change (%, negative = inhibition) at 10uM
O=c1cc[nH]c2c(C(F)(F)F)cccc12	-0.945%
CCCCCn1c(CN2CCN(c3cccc(Cl)c3)CC2)nc2c1c(=O)n(C)c(=O)n2C	-35.3%
COc1ccc(OC)c(C2=NOC(C(=O)Nc3cc(C)on3)C2)c1 (stereo not drawn)	17.2%
CCOC(=O)c1cccc(NC(=O)c2cccs2)c1	-13.1%
CSc1ncccc1C(=O)Nc1ccc(S(=O)(=O)NC2=NCCCCC2)cc1	7.85%
COc1ccc(C(=O)N2CCC3(CC2)NCCc2[nH]cnc23)cc1	-18.8%
Cc1cc(C)cc(NC(=S)N2CCN(CCO)CC2)c1	14.3%
COc1ccc(-c2cn(Cc3ccc(C(N)=O)cc3)c(CCN)n2)cc1	-13.9%
COc1ccc(NC(=O)c2cccc(NC(=O)c3ccccc3)c2)cc1	2%
COc1cccc(CNC(=O)CSC(=S)N2CCCC2)c1	2.79%
Cc1c(CCOC(=O)C23CC4CC(CC(C4)C2)C3)sc[n+]1Cc1ccccc1.[Cl-]	-8.89%
F[B-](F)(F)F.OCC[NH+]=c1cc(-c2ccccc2)oc2ccc(Cl)cc12	-71.3%
CC(C)c1ccc(NC(=O)NCc2ccc3c(c2)OCO3)cc1	13.4%
CCCCc1cc(=O)oc2cc(C)cc(OCC(=O)NCc3ccncc3)c12	-84.1%
CN1CCN(CCCNC(=O)c2ccc3c(Cl)c4c(nc3c2)CCCC4)CC1	-6.81%
Cc1cc(N/N=C/c2ccc(F)cc2)nc(NCc2ccccc2)n1	-64.2%
COc1cccc(CNC(=O)C2CCN(S(=O)(=O)N3CCC(C)CC3)CC2)c1	-3.44%
Cn1c(CN2CCN(C(=O)COc3ccccc3)CC2)nc2cc([N+](=O)[O-])ccc21	-55.2%
FC(F)(F)c1nnc2ccc(Sc3ccccn3)nn12	17.1%
COc1ccc(OCC(O)CN(CC(O)COc2ccc(OC)cc2)c2cccc(O)c2)cc1 (stereo not drawn)	2.41%
O=C(CCCC1=NS(=O)(=O)c2ccccc2N1)N1CCN(c2ccc(Cl)cc2)CC1	-61.1%

SMILES	hERG current change (%, negative = inhibition) at 10uM
O=C(c1ccc(N2C(=O)CCC2=O)cc1)N1CCOCC1	7.4%
CCCCCCCSc1nnc(-c2ccccc2N)c(=O)[nH]1	6.86%
CC(=O)c1ccc(OCCNS(=O)(=O)c2ccc(-n3cnnn3)cc2)cc1	-55.3%
COc1ccc(C(=O)NNC(=O)CN(C)S(=O)(=O)c2ccc(Cl)cc2)c(OC)c1OC	-49.7%
c1ccc(-n2cc(CNCCc3cscn3)c(-c3ccc4c(c3)OCO4)n2)cc1	-65.4%
CCCCn1nnnc1NCc1cccnc1	8.93%
O=C(O)[C@H](Cc1ccccc1)NC(=O)N1CCOCC1	-7.49%
Cc1ccc(S(=O)(=O)Nc2ccnc3ccccc23)cc1	-4.28%
Cc1c(C)n(C)c2ccc(C(=O)NCCCN3CCCCC3)cc12	-17.2%
O=C(CSc1ccc2nnc(-c3ccccn3)n2n1)Nc1ccccc1	-23.4%
CNCC(=O)N1CCN(c2ncc(C(F)(F)F)cc2Cl)CC1.Cl	-22.3%
Cc1c(CCOC(=O)c2cc([N+](=O)[O-])cc([N+](=O)[O-])c2)sc[n+]1CCCCS(=O)(=O)[O-]	23.4%
CCc1ccc(N(CC(=O)NCc2cccnc2)S(=O)(=O)c2ccccc2)cc1	-27%
Nc1c2c(nc3ccc(Br)cc13)N(C1CCCCC1)CC2.O=C(O)C(=O)O	-70.1%
Cc1ccc(CNC(=O)C2CC3Cn4c(nc5cc(Cl)c(Cl)cc54)C3N2C)o1 (stereo not drawn)	-58.5%
Cc1c(CCOC(=O)C23CC4CC(CC(C)(C4)C2)C3)sc[n+]1CC(=O)c1ccccc1.[Br-]	-26.7%
CCN1C(=O)[C@@H]2[C@@H](c3ccc(-c4ccc5c(c4)OCO5)cc3)N3CCCC[C@@]3(C(=O)OC)[C@@H]2C1=O.O=C(O)C(F)(F)F	21%
c1ccc2c(c1)nc(N1CCOCC1)c1ccccc12	11.2%
CN1/C(=C/C=C(C#N)C#N)C(C)(C)c2ccccc21	14.7%
O=C(Nc1ccc(S(=O)(=O)Nc2nccs2)cc1)c1cc(-c2ccncc2)nc2ccccc12	10.1%
O=C(c1ccc(Cl)cc1)N1CCCCC(Cl)C1=O (stereo not drawn)	7.57%
